The results in this text go back to PubChem BioAssay (NCI).

The panel holds about 79,000 compounds, 15% with a hit somewhere; the sample as a whole holds those more often. A number with no mark means an inactive call. Activity calls are given as the source filed them. Cut-off read from the data, not from the text of the source: active = growth inhibition above about 70%; inactive = the rest.

The nature of experiment [1]: NCI Yeast Anticancer Drug Screen. Data for the rad50 strain (AID 155).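 Note: 0% = growth of vehicle-only cultures of the same strain.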 The note with it: S. cerevisiae rad50 strain growth inhibition; at 50.0 µM; hits give high values. In a few lines: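 Genetically altered yeast (DNA repair pathway); compound treatment; growth inhibition vs vehicle ctrl.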
A short description of experiment [2]: NCI Yeast Anticancer Drug Screen. Data for the mec2-1 strain (AID 157). The note with it: S. cerevisiae mec2-1 strain, at 50.0 µM, hits give high values. In a few lines: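 Compounds were applied to mec2-1 yeast cells. Their growth was then compared with that of vehicle-treated cultures to give growth inhibition.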
Experiment [3] in a line: NCI Yeast Anticancer Drug Screen. Data for the sgs1 mgt1 strain (AID 161).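 Note: 0% = growth of cultures given vehicle only.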 The note with it: S. cerevisiae sgs1 mgt1 strain, at 50.0 µM, hits give high values. The gist of the method:
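Yeast cells carrying a defined DNA-repair defect were exposed to test compounds. Growth inhibition was measured relative to vehicle-treated controls.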

The nature of experiment [4]: NCI Yeast Anticancer Drug Screen. Data for the cln2 rad14 strain (AID 165).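 Note: 0% = growth equal to vehicle treated cultures.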 The note with it: S. cerevisiae cln2 rad14 strain, at 50.0 µM, hits give high values. In a few lines: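 Strain: cln2 rad14 yeast, altered in cell cycle control and DNA damage repair. Read-out: growth inhibition vs vehicle.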
A short description of experiment [5]: NCI Yeast Anticancer Drug Screen. Data for the bub3 strain (AID 167). As to conditions: S. cerevisiae bub3 mutant strain, at 50.0 µM, hits give high values. The gist of the method: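 Yeast carrying a defined mutation is treated with each compound, and growth is compared with that of vehicle-exposed cells to give inhibition.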
The nature of experiment [6]: NCI Yeast Anticancer Drug Screen. Data for the mlh1 rad18 strain (AID 175). The note with it: S. cerevisiae mlh1 rad18 strain growth inhibition; at 50.0 µM; hits give high values. The gist of the method:
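A repair-deficient yeast strain is exposed to test compound, and growth is scored relative to vehicle-treated controls.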

In the case of `COCOC(C)=O`, the growth inhibition in experiment [1] was -9.1%; in experiment [2], -6.4%; in experiment [3], 3.7%; in experiment [4] it was 0.5%; in experiment [5] it was -12.4%; in experiment [6] it was 1.4%.

On to `O=C(Cc1ccccc1)c1ccc(OCC(O)CN2CCN(c3ccccc3)CC2)cc1` (stereo unspecified), for which the growth inhibition in experiment [1] is 97.7% (active); in experiment [2] it was 98.1% (active); in experiment [3] it was 99.3% (active); in experiment [4], 93.4% (active); in experiment [5], 84.1% (active); in experiment [6] it was 96.3% (active).

Consider `COP(=O)(O)OP(=O)(O)OC`, for which the growth inhibition in experiment [1] was 1.2%; in experiment [2], -29.5%; in experiment [3], 25.2%; in experiment [4], 6.35%; in experiment [5] it was 13.8%; in experiment [6], 16.8%.

Consider `Nc1ncnc(N)c1NC(=O)CCCc1ccccc1`, for which the growth inhibition is 5.85% in experiment [1]; 18.6% in experiment [2]; -2.95% in experiment [3]; 1% in experiment [4]; 33.5% in experiment [5]; 15.9% in experiment [6].

On to `Cc1ccc(S(=O)(=O)OC(c2ccc(Cl)cc2)C(F)(F)F)cc1` (stereo unspecified), for which the growth inhibition in experiment [1] is 7.55%; in experiment [2] it was -22.6%; in experiment [3], -0.55%; in experiment [4] it was 21.9%; in experiment [5] it was 3.45%; in experiment [6], 17.8%.

As for `O=C(O)c1ccccc1/C=N\N(CCO)C1=NCCN1`, the growth inhibition is 21.4% in experiment [1]; 13.1% in experiment [2]; 13.9% in experiment [3]; -25.1% in experiment [4]; 2.95% in experiment [5]; 19% in experiment [6].

In the case of `O=C1c2ccccc2C(=O)C1(Cl)C(Cl)c1ccc([N+](=O)[O-])cc1` (stereo unspecified), the growth inhibition in experiment [1] is 99.3% (active); in experiment [2] it was 98.9% (active); in experiment [3], 99.6% (active); in experiment [4], 99.1% (active); in experiment [5], 99.3% (active); in experiment [6] it was 99.5% (active).

Turning to `CCc1cccc(C)c1N1C(=O)C(=O)C(c2nc3ccccc3o2)C(=O)C1=O`, the growth inhibition in experiment [1] was 33.8%; in experiment [2] it was 17.9%; in experiment [3], 19.7%; in experiment [4], 16%; in experiment [5], -4.55%; in experiment [6], 34.5%.

As to `CCOC(=O)c1c(C)c2c(n1C)CCC(C#N)C2=O` (stereo unspecified), the growth inhibition in experiment [1] was 9.3%; in experiment [2] it was 10.4%; in experiment [3], 9.8%; in experiment [4] it was 21.1%; in experiment [5], 9.05%; in experiment [6], 17.5%.

As for `CC[N+]1(C)CC2CCC1C2` (stereo unspecified), the growth inhibition in experiment [1] is 4.55%; in experiment [2], 17.1%; in experiment [3] it was 14.5%; in experiment [4], -39.9%; in experiment [5], 5.85%; in experiment [6], -11.8%.

`COc1ccc(C(O)c2cc(C(F)(F)F)cc(C(F)(F)F)c2)cc1OC` (stereo unspecified): the growth inhibition in experiment [1] was 9.2%; in experiment [2] it was -11.6%; in experiment [3], 11.2%; in experiment [4], 8.2%; in experiment [5] it was 22.9%; in experiment [6], 14.3%.

As to `O=C(SCc1oc2ccccc2c1O)c1ccccc1`, the growth inhibition in experiment [1] is 12.8%; in experiment [2] it was 13.7%; in experiment [3], 16.5%; in experiment [4], -3.75%; in experiment [5], -7.3%; in experiment [6] it was 13.3%.

Consider `O=[N+]([O-])C1CCCCC1`, for which the growth inhibition in experiment [1] is -11.8%; in experiment [2], -34.6%; in experiment [3], 3.3%; in experiment [4] it was 17.6%; in experiment [5], -8.35%; in experiment [6] it was 14.1%.

With `Cc1cc2ccccc2c[n+]1CC(=O)CC([O-])(C(F)(F)F)C(F)(F)F`, the growth inhibition in experiment [1] was 2.85%; in experiment [2] it was 3.25%; in experiment [3], -5.65%; in experiment [4], 4.1%; in experiment [5], 16.4%; in experiment [6] it was -14.9%.

On to `COc1ccc(/C=C/C2=CC(=O)CC(c3ccc(OC)c(OC)c3)C2)cc1OC` (stereo unspecified), for which the growth inhibition in experiment [1] was 13.2%; in experiment [2], 5.35%; in experiment [3], 16.5%; in experiment [4] it was -35.6%; in experiment [5], 31.2%; in experiment [6], 9.35%.

Consider `CC(C)(C)CC(C)(C)c1ccc2c(c1)NC(C1Nc3cc(C(C)(C)CC(C)(C)C)ccc3O1)O2` (stereo unspecified), for which the growth inhibition in experiment [1] is 8.05%; in experiment [2], -5.8%; in experiment [3], -4.55%; in experiment [4] it was -4.4%; in experiment [5] it was -2.6%; in experiment [6] it was 10.8%.

For `O=C1CC2c3ccccc3C(O)(CC1=O)c1ccccc12`, the growth inhibition was 16.2% in experiment [1]; 6.7% in experiment [2]; 11.7% in experiment [3]; 15.2% in experiment [4]; -16.6% in experiment [5]; 19.2% in experiment [6].

On to `C[N+](C)(CCO)CCN1c2ccccc2Sc2ccccc21`, for which the growth inhibition in experiment [1] is -3.1%; in experiment [2] it was -17.5%; in experiment [3], 10.2%; in experiment [4], -23.6%; in experiment [5], -14.6%; in experiment [6], -3.7%.

In the case of `NC(=O)N/N=C/c1ccc([N+](=O)[O-])s1`, the growth inhibition in experiment [1] is -29.6%; in experiment [2], -0.8%; in experiment [3] it was 1.8%; in experiment [4], -39%; in experiment [5], -6.9%; in experiment [6], -8.5%.

As for `Nc1ncnc2c1ncn2C1C=COC(CO)C1O` (stereo unspecified), the growth inhibition is 4.95% in experiment [1]; 1.05% in experiment [2]; -6.5% in experiment [3]; 2.5% in experiment [4]; -28.5% in experiment [5]; 20.4% in experiment [6].

As for `N#C/C(=C\c1ccco1)C(=O)c1ccco1`, the growth inhibition in experiment [1] is 19.4%; in experiment [2], 15.1%; in experiment [3], 28.2%; in experiment [4] it was 13.8%; in experiment [5], 38.7%; in experiment [6], 34.6%.
